Results as given in PubChem BioAssay (NCATS).
Results filed as inconclusive are left out. Activity calls are given as the source filed them. Calls come from the whole dose curve; as a rule, active = well fitted cell-killing curve with a large enough effect; inconclusive = small, poorly fitted or top-dose-only effect, or effect the other way; inactive = no such curve, though single readings can be large or run the other way.

assay: Quantitative High-Throughput drug screen in 47 multiple myeloma cell lines against the NCATS MIPE library collection: OPM2_DSMZ cell viability assay (AID 1919872); conditions: OPM2 myeloma viability, CellTiter-Glo ATP luminescence, 48 h; series mostly up to 45.8 µM; note: nearly all actives have a fitted effect of over 30% in size
From the text: PI: Beverly A. Mock Ph.D.
Laboratory of Cancer Biology and Genetics,
Center for Cancer Research, National Cancer Institute,
National Institute of Health, Bethesda, Maryland
Drug resistance and disease progression are common in multiple myeloma (MM) patients, underscoring the need for new therapeutic combinations. […] We hypothesized that effective combinations would reduce MYC expression and enhance p16 activity. […] These preclinical data identify potentially useful drug combinations for evaluation in drug-resistant MM and reveal potential mechanisms of combined drug sensitivity.
Described herein is the primary MIPE qHTS used to cherrypick compounds. Validated compounds were then further tested for potential synergistic activiy.
[1] Peat TJ, Gaikwad SM, Dubois W, Gyabaah-Kessie N, Zhang S, Gorjifard S, Phyo Z, Andres M, Hughitt VK, Simpson RM, Miller MA, Girvin AT, Taylor A, Williams D, D'Antonio N, Zhang Y, Rajagopalan A, Flietner E, Wilson K, Zhang X, Shinn P, Klumpp-Thomas C, McKnight C, Itkin Z, Chen L, Kazandijian D, Zhang J, Michalowski AM, Simmons JK, Keats J, Thomas CJ, Mock BA. Drug combinations identified by high-throughput screening promote cell cycle transition and upregulate Smad pathways in myeloma. Cancer Lett. 2023 Aug 1;568:216284. doi: 10.1016/j.canlet.2023.216284. Epub 2023 Jun 24. PMID: 37356470; PMCID: PMC10408729.
SEQUENCE No. (e.g., 1, 2, 3, etc.); […] (e.g., Cells, Incubation, Reagent, etc.); VALUE and DESCRIPTION.
1; Cells; 5 uL; white, solid bottom 1536-well Greiner assay plate.
2; Compounds; 23 nL; Kalypsis pin tool (Wako USA) equipped with a 1536-well pin head to transfer to the assay plates.
3; Incubation; 48 hours; 37C incubation.
4; Reagent;5uL; CellTiter Glo (Promega).
5; Detector; 425V; Luminescence; Viewlux PerkinElmer.
NOTES (numbers refer to Sequence numbers above)
1. The cell-based screening methods employed in this study were like those previously published. Briefly, the corresponding myeloma cell lines were screened in 1,536-well plates with 500 cells, 5-uL per well for inhibition of cell viability (assessed by measuring ATP levels with CellTiterGlo).
2. NCATS MIPE 4.0 library of approved and investigational drugs were added using the Kalypsis pin tool. Wells treated with DMSO only for 100% viability and media only wells for 0% viability were used as controls.
3. The assay plates were covered and incubated for 48 hours in a 37C, 5% CO2 incubator with controlled humidity.
4. After 48 hours, CellTilter-GloTM luminescent substrate mix (Promega) reagent was added to the assay plate and plates we incubated for 5 min at room temperature.
5. Signal was measured as median relative luminescence units on a ViewLux (PerkinElmer) multiplate reader.
[1] Heske CM, Davis MI, Baumgart JT, Wilson K, Gormally MV, Chen L, Zhang X, Ceribelli M, Duveau DY, Guha R, Ferrer M, Arnaldez FI, Ji J, Tran HL, Zhang Y, Mendoza A, Helman LJ, Thomas CJ. Matrix Screen Identifies Synergistic Combination of PARP Inhibitors and Nicotinamide Phosphoribosyltransferase (NAMPT) Inhibitors in Ewing Sarcoma. Clin Cancer Res. 2017 Dec 1;23(23):7301-7311. doi: 10.1158/1078-0432.CCR-17-1121. Epub 2017 Sep 12. PMID: 28899971; PMCID: PMC6636827.
Potency is the fitted concentration of half-maximal effect.

| Compound | Potency |
| --- | --- |
| Cc1cccc(C=NNc2cc(N3CCOCC3)nc(OCCc3ccccn3)n2)c1 | 6.62 µM (active) |
| Clc1cccc(-n2nnnc2NCc2ccccc2Oc2ccccn2)c1Cl | inactive |
| c1cc(-c2cnn3cc(-c4ccc(OCCN5CCCCC5)cc4)cnc23)ccn1 | 20.9 µM (active) |
| O=C(Cc1ccc(-c2ccc(OCCN3CCOCC3)cc2)cn1)NCc1ccccc1 | 0.0372 µM (active) |
| CCCCc1nc2cc(C=CC(=O)NO)ccc2n1CCN(CC)CC | 0.833 µM (active) |
| CCCNC(=O)Nc1ccc(Oc2ncnc3cc(OC)c(OC)cc23)cc1Cl | inactive |
| CN(C)CC(C)(C)CNc1nn2c(-c3ccccc3)nnc2cc1C1CCC1 | inactive |
| CC(C)[C@H](C(=O)Nc1ccc(C(=O)NO)cc1)c1ccccc1 | 0.833 µM (active) |
| C1Cc2[nH]nc(-c3nn[nH]n3)c2C1 | inactive |
| CNC(=O)c1c(F)cccc1Nc1nc(Nc2cc3c(cc2OC)CCN3C(=O)CN(C)C)nc2[nH]ccc12 | 11.8 µM (active) |
| CCn1nnc2c(N3CCOCC3)nc(-c3ccc(NC(=O)Nc4ccc(C(=O)N5CCN(C)CC5)cc4)cc3)nc21 | 0.0935 µM (active) |
| CN1CC[C@@H](c2c(O)cc(O)c3c(=O)cc(-c4ccccc4Cl)oc23)[C@@H](O)C1 | 0.118 µM (active) |
| COc1ccc(F)c(F)c1C(=O)c1cnc(NC2CCN(S(C)(=O)=O)CC2)nc1N | 3.32 µM (active) |
| N#CCNC(=O)c1ccc(-c2ccnc(Nc3ccc(N4CCOCC4)cc3)n2)cc1 | 20.9 µM (active) |
| NC(=O)c1c(OCc2c(F)cc(Br)cc2F)nsc1NC(=O)NCCCCN1CCCC1 | 20.9 µM (active) |
| COc1ccc2c(c1)CC[C@@H](CN(C)CC(=O)O)[C@H]2c1ccccc1 | 8.33 µM (active) |
| CC1(O)CC(c2nc(-c3ccc4ccc(-c5ccccc5)nc4c3)c3c(N)nccn23)C1 (stereo not given) | 18.7 µM (active) |
| CN(c1ncccc1CNc1nc(Nc2ccc3c(c2)CC(=O)N3)ncc1C(F)(F)F)S(C)(=O)=O | 7.43 µM (active) |
| O=C(NCCS(=O)(=O)c1ccc(C(F)(F)F)cn1)c1ccc(Cl)cc1 | inactive |
| O=C(O)c1ccc2cc(-c3ccc(O)c(C45CC6CC(CC(C6)C4)C5)c3)ccc2c1 | 23.5 µM (active) |

| Compound | Potency |
| --- | --- |
| COc1cc(C(=O)N2CCC(N3CCN(C)CC3)CC2)ccc1Nc1ncc2c(n1)N(C)c1ccccc1C(=O)N2C | 10.5 µM (active) |
| CC=CC1=C(C(=O)O)N2C(=O)[C@H](NC(=O)[C@H](N)c3ccc(O)cc3)[C@@H]2SC1 | inactive |
| CC(C)c1ccc(Cn2ccc3c4c(N)nc(NC5CC5)nc4ccc32)cc1 | 6.62 µM (active) |
| Cc1cc(Nc2ncnc3ccc(-c4ccc(CNCCS(C)(=O)=O)o4)cc23)ccc1Oc1ccn2ncnc2c1 | 20.9 µM (active) |
| Cc1cc(C(=O)N2CCN(c3cccc(Cl)c3)CC2)n(-c2ccccc2)n1 | 5.9 µM (active) |
| Cc1cn(-c2cc(NC(=O)c3ccc(C)c(Nc4nccc(-c5cccnc5)n4)c3)cc(C(F)(F)F)c2)cn1 | 14.8 µM (active) |
| COc1c(OCCCN2CCOCC2)ccc2c3n(c(=NC(=O)c4cnc(N)nc4)nc12)CCN3 | 2.04 µM (active) |
| COc1cccc2nc(-c3cccs3)nc(NN3C(=O)C=C(C)C3=O)c12 | 1.48 µM (active) |
| NC(=O)Nc1cc(-c2cccc(F)c2)sc1C(=O)N[C@H]1CCCNC1 | 2.64 µM (active) |
| CC(C)c1noc(N2CCC(COc3ccc(-c4ccc(S(C)(=O)=O)cc4)nc3)CC2)n1 | inactive |
| C=C1C(=CC=C2CCC[C@]3(C)[C@@H]([C@H](C)C=C[C@H](C)C(C)C)CC[C@@H]23)C[C@@H](O)C[C@@H]1O | 10.5 µM (active) |
| COc1cc2c(Oc3ccc(NC(=O)C4(C(=O)Nc5ccc(F)cc5)CC4)cc3F)ccnc2cc1OCCCN1CCOCC1 | 4.18 µM (active) |
| CC1=C(CO)C(=O)O[C@@H]([C@@H](C)[C@H]2CC[C@H]3[C@@H]4C[C@H]5O[C@]56[C@@H](O)C=CC(=O)[C@]6(C)[C@@H]4CC[C@]23C)C1 | 0.296 µM (active) |
| Cc1cnc(Nc2ccc(F)cc2Cl)nc1-c1c[nH]c(C(=O)N[C@H](CO)c2cccc(Cl)c2)c1 | 18.7 µM (active) |
| CC(C)c1cc(C(=O)N2Cc3ccc(CN4CCN(C)CC4)cc3C2)c(O)cc1O | 0.332 µM (active) |
| Clc1ccc2ncc(-c3cccc(NC4CNC4)n3)n2c1 | 23.5 µM (active) |
| COC(=O)[C@]12CCC(C)(C)C[C@@H]1[C@@H]1C(=O)C=C3[C@@]4(C)C=C(C#N)C(=O)C(C)(C)[C@@H]4CC[C@@]3(C)[C@]1(C)CC2 | 0.833 µM (active) |
| CC(C)c1cnn2c(NCc3ccccc3)cc(N[C@@H](CO)[C@H](O)CO)nc12 | 0.332 µM (active) |
| Cc1ccc(NC(=O)C2(c3ccc4c(c3)OC(F)(F)O4)CC2)nc1-c1cccc(C(=O)O)c1 | 0.0743 µM (active) |
| COCCOc1ccc2c(c1)ncn2-c1ccc2cccc(N3CCC(N)CC3)c2n1 | 1.87 µM (active) |
